Bioassay records deposited in PubChem BioAssay by several laboratories.
Compounds with a hit are over-represented: about 6.6% of the library has one in this group of screens.
GDH-TPI inh – GDH-TPI coupling enzyme inhibitors, primary screen, artefact control for M. tuberculosis FBA inhibitor project, biochemical, absorbance, full deck; GDH-TPI coupled enzyme counterscreen, NADH absorbance; 360,000 tested, 1.2% active; inhibition, % at 4.8 µM; in the data active = inhibition above about 30%
BoNT-A LC inh2 – BoNT/A light chain protease inhibitors, primary screen, biochemical, flow cytometry, MLPCN library; multiplex microsphere protease substrate cleavage; 360,000 tested, 0.17% active; Botulinum neurotoxin type A light chain protease (Clostridium botulinum A str. ATCC 3502); inhibition, % at 10 µM
Anthrax LF prot – Bacillus anthracis LF protease inhibitors, primary screen, biochemical, multiplex microsphere, MLPCN library | Lethal factor (Bacillus anthracis), P15917 | multiplex microsphere protease cleavage assay | inhibition, % at 10 µM | 360,000 tested, 0.12% active | AID 588501, 2011
Target sequence (P15917 whole entry, looked up): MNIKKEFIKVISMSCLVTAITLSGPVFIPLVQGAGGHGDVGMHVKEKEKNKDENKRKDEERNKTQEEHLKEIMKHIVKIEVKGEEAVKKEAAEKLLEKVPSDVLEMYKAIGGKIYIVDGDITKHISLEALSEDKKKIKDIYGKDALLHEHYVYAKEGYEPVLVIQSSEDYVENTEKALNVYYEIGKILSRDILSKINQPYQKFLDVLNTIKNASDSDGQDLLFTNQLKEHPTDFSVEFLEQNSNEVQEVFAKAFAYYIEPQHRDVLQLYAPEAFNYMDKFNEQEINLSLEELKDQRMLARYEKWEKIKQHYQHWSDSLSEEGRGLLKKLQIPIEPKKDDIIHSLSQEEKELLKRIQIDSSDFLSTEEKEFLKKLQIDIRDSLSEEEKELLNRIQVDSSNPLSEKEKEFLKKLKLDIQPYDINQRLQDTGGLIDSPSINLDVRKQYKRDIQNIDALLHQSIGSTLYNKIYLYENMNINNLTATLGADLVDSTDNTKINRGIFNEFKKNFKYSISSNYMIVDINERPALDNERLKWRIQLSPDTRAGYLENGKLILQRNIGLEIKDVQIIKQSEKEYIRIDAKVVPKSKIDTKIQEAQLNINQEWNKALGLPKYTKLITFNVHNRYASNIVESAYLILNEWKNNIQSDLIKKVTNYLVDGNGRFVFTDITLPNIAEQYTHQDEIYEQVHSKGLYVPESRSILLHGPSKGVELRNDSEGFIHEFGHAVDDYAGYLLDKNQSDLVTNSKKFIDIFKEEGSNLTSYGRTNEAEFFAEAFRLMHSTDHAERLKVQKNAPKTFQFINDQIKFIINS
BoNT F protease – BoNT/F light chain protease inhibitors, primary screen, biochemical, flow cytometry, MLPCN library. Botulinum neurotoxin type F light chain protease (Clostridium botulinum). inhibition, % at 10 µM. Multiplex microsphere protease cleavage assay. 360,000 tested, 0.22% active; in the data active = inhibition above about 35%, passing the limit was not always enough; inconclusive = no clear call, values can overlap the other calls
Mtb FBA inh – Mtb FBA enzyme inhibitors, primary screen, biochemical, fluorescence, strain H37Rv. 360,000 tested, 2.3% active. AID 588726, 2011. Fructose-bisphosphate aldolase (Mycobacterium tuberculosis (strain ATCC 25618 / H37Rv)), …. purified M. tuberculosis FBA, fluorescence read-out. inhibition, % at 1 µM; in the data active = inhibition above about 27%
Bead autofluor – counter-screen for toxin protease inhibitors: compound fluorescence; compound autofluorescence counterscreen, microsphere flow cytometry; hits give high values; fluorescence intensity (test concentration not listed); 360,000 tested, 3.1% active; in the data active = fluorescence intensity above about 16000; inconclusive = no clear call, values can overlap the other calls
Each line names hits and unclear results; the compound was inactive in the other large screens. Cut-off read from the data, not from the text of the source, unless noted: active = inhibition above about 30%; inconclusive = no clear call, values can overlap the other calls; inactive = below that.

N=C1/C(=C\c2coc3ccccc3c2=O)C(=O)N=C2SC(c3ccncc3)=NN12	GDH-TPI inh 32.1
Cc1ccc2c(c1)[C@@H]1CN(C)CC[C@@H]1N2C(=O)Nc1cccc(C(F)(F)F)c1	Bead autofluor 23738
Cn1c(SCc2ccc(Cl)cc2)nc(C(F)(F)F)cc1=O	Bead autofluor 20153
COCCCNC(=S)N1CCN(C(=O)c2ccco2)CC1	none
CC(C)N(Cc1nc(-c2ccc3c(c2)OCO3)no1)Cc1nccn1C	none
CCC(C(=O)N1CCN(c2ncccn2)CC1)c1ccccc1 (stereo not drawn)	none
CCN1CCN(c2cc(C)c3cc(NC(=O)c4cc(OC)cc(OC)c4)ccc3n2)CC1	GDH-TPI inh 34
CC(CCC(=O)Nc1nncs1)C(=O)O (stereo not drawn)	none
CC1=C(C(=O)N(C)C)CC(CC(=O)NCc2cccc3ccccc23)C(=O)N1Cc1ccccc1 (stereo not drawn)	none
Cc1ccc(/C=N/NC(=S)NC2CCS(=O)(=O)C2)cc1 (stereo not drawn)	none
Cc1ccc(S(=O)(=O)N2CN(CC3CCCO3)c3nc4ccccc4nc32)c(C)c1 (stereo not drawn)	none
CCc1cc(=O)oc2c3c(cc(OCC(=O)NCCCOC)c12)OC(C)(C)CC3	Mtb FBA inh active
COc1ccc(C=CC(C)=NNC(=O)c2ccncc2)cc1	GDH-TPI inh 54
Brc1ccc2c(c1)-c1ccccc1C1=NCCN12	none
CC(C)c1[nH]nc2c1C(c1cccnc1)C(C#N)=C(N)O2 (stereo not drawn)	Bead autofluor 19924
Cc1ccc(S(=O)(=O)N2CCCC(C(=O)NCc3ccco3)C2)cc1Cl (stereo not drawn)	Bead autofluor 19976
COc1c2c(c(OC)c3ccccc13)[C@@]1(OC2)O[C@H](CCO)C[C@H](O)[C@H]1O	none
COC(=O)/C=C1\N/C(=N\c2nc(C)cc(C)n2)N(c2ccc(Cl)cc2)C1=O	none (no result: BoNT-A LC inh2, Anthrax LF prot, BoNT F protease, Bead autofluor)
Oc1ccc(C=Nc2ccc(N3CCOCC3)cc2)c(O)c1	none
O=S1(=O)N=C(Nc2nncs2)c2ccccc21	BoNT-A LC inh2 inconclusive, Bead autofluor 22257
COc1ccc(CC(N)c2csc(Nc3ccc(C(C)=O)cc3)n2)cc1 (stereo not drawn)	GDH-TPI inh 38
Cc1ccc(OCCC(=O)NNC(=O)c2nn(C)c(=O)c3ccccc23)cc1	none
COc1ccccc1NC(=O)/C=C\c1ccco1	none
COc1ccc2cc(C(=O)C3CCCN(C(=O)c4cc(=O)n(C)c(=O)n4C)C3)ccc2c1 (stereo not drawn)	Mtb FBA inh 125
Cc1ccc(C(=O)/C=C2/NC(=O)CS2)cc1	GDH-TPI inh 31
O=C(CSc1nc2[nH]c(=O)cc(O)c2s1)Nc1nncs1	none
O=C(O)C1C(c2ccccc2)C(C(=O)Oc2ccccc2)C1c1ccccc1 (stereo not drawn)	Bead autofluor 24658
CCOc1ccc(C(=O)NC(=S)NCc2cccnc2)cc1[N+](=O)[O-]	none
Cn1c(SCC(=O)Nc2ccccc2)nnc1-c1ccc2nonc2c1	BoNT-A LC inh2 inconclusive, BoNT F protease inconclusive
CCc1ccc(C2=NN(c3ccc(S(N)(=O)=O)cc3)C(c3ccc(F)cc3)C2)cc1 (stereo not drawn)	Mtb FBA inh active
CCOC(=O)C1=C(C)NC(=S)NC1/C=C/c1ccccc1 (stereo not drawn)	none
Cc1ccc2sc(NC(=O)CN3C(=O)c4ccccc4C3=O)nc2c1C	none
CCOC(=O)c1sc(NC(=O)CSc2n[nH]c(CC(C)C)n2)nc1C	none
Nc1cc2[nH]c(=O)c3ccccc3c2cc1[N+](=O)[O-]	none
CCCCc1cc(=O)oc2cc(C)cc(OCC(=O)O)c12	BoNT-A LC inh2 inconclusive, Mtb FBA inh 152, Bead autofluor 21248
C=CCNC(=S)N/N=C/c1cn(C)c2ccccc12	GDH-TPI inh 32, Anthrax LF prot inconclusive
CCCCSc1nc(NCc2ccco2)c2c3c(sc2n1)COC(C)(C)C3	Bead autofluor 16223
Oc1ccc(/C=N/NC(=S)Nc2cccnc2)cc1O	GDH-TPI inh 34
CCc1cc(C(=O)NCC(C)(C)N2CCOCC2)sc1C	none
CCc1noc(C)c1C(=O)N(Cc1ccccc1)c1c(N)n(CCOC)c(=O)[nH]c1=O	none
CCOC(=O)c1cc2c(=O)n3ccccc3nc2n(CCCOC)c1=NC(=O)C(C)(C)C	Mtb FBA inh active
CC1CCCN(C(=O)COc2ccc(Nc3ccccc3)cc2)C1 (stereo not drawn)	none
COc1ccccc1N(CC(=O)N1CCc2ccccc2C1)S(C)(=O)=O	none
COc1ccccc1OCc1nc(C#N)c(NCCCn2ccnc2)o1	none
CC1CCCCC1NC(=O)C1CCN(S(=O)(=O)N2CCCCCC2)CC1 (stereo not drawn)	Bead autofluor 18939
N#Cc1nc(COc2ccc(F)cc2)oc1N1CCCC1	none
Cc1cc(N2CCOCC2)nc2ccc(NC(=O)CCC(=O)N3CCC(C)CC3)cc12	Mtb FBA inh 54, Bead autofluor 19171
COc1ccc(N2C(=O)CC(Nc3ccc(C)cc3)C2=O)cc1 (stereo not drawn)	BoNT-A LC inh2 inconclusive, Bead autofluor 21164
Nc1nc(C2CC2)c(Sc2sc(N)nc2C2CC2)s1	none
N=C(N1CCCc2ccccc21)N1CCCc2ccccc21	none
O=C(COc1ccc(S(=O)(=O)NCc2ccccc2)cc1Cl)NCc1ccncc1	none
Cc1nc(SC(C(=O)c2ccccc2)c2ccccc2)n[nH]1 (stereo not drawn)	Bead autofluor 20864
O=C1NC(=Nc2ccccc2)S/C1=C\c1ccccc1	GDH-TPI inh 33
O=S(=O)(O)c1ccc(N2N=C(c3ccccc3)CC2c2ccccc2)cc1 (stereo not drawn)	Mtb FBA inh active
Cc1ccccc1C(=O)c1cccn1CC(=O)NC(C)c1ccc2c(c1)OCCO2 (stereo not drawn)	none
Cc1ccccc1/C(N)=N/OC(=O)/C=C/c1ccccc1	Bead autofluor 22804
COc1ccc(-c2nc3ccc(C)cn3c2NCc2ccccc2)cc1SC1CCCCC1	none
Cc1ccc(C(=O)NC(=S)/C=C2\N(C)c3ccccc3C2(C)C)cc1	BoNT-A LC inh2 42
CCC(C)(C)c1ccc(OCCN2C(=O)NC(C)(C)C2=O)cc1	Bead autofluor 22180
c1ccc(-n2ncc3c(NCc4ccccn4)ncnc32)cc1	Bead autofluor 24065
Cc1oc(-c2cccc(Cl)c2)nc1CN1CCC(C(=O)NCC2CCCO2)CC1 (stereo not drawn)	none
O=C(CSc1ccc(F)cc1)N1CCOCC1	none
CSCCC(NS(=O)(=O)c1ccccc1F)C(=O)OCc1ccccc1Cl (stereo not drawn)	none
COc1ccc2c(c1)[nH]c1c(=O)n(Cc3ccncc3)cnc12	none
